# Data as given in PubChem BioAssay.
# “And” between values parts separate entries of the source, which are not always exact repeats. Identical values can stand only once. A structure can be active in one record and inactive in another. The source made the active and inactive calls.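 Rule for the calls, unless noted: active = inhibition at or above 50% relative to wild type and mutant plate controls; inactive = inhibition below 50%.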
# Key:
# [1] = inhibitors of TNFa-induced NFkB p65 translocation, primary screen, imaging, HUVEC, MLSMR starter and 10KST1 sets (AID 438;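 active = inhibition above 20% together with a positive visual image hit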;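 note: compound added about 3h40 before a 20 min TNFalpha stimulation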;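 for inhibition: signal is the nuclear over cytoplasmic p65 intensity ratio per well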); conditions: HUVEC TNFa-induced p65 nuclear translocation; cell count: measured here: nuclei count (cytotoxicity indicator), at 2.08 µM; inhibition: at 2 µM, stronger effect = higher value, 0% TNFa-plus-vehicle, 100% no-TNFa wells
# [2] = inhibitors of E-selectin induction by TNFa, primary screen, imaging, HUVEC, immunofluorescence, MLSMR starter and 10KST1 sets (AID 487;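 active = visually confirmed hit in the image check and inhibition above 20%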;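 for inhibition: signal is fraction of cell area covered by stained E-selectin grains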;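 for nuclei count: 100% = median nuclei count of all wells on the same plate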); conditions: HUVEC TNFalpha-induced E-selectin immunofluorescence imaging, at 2 µM; inhibition: stronger effect = higher value; nuclei count: measured here: cell number, toxicity
# [3] = DUSP6 inhibitors restoring Erk phosphorylation by chemical complementation, primary imaging in DUSP6-transfected HeLa (AID 609;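 active = compounds giving at least 50% inhibition in the cell-based MKP-3 phosphatase rescue imaging test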;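 for inhibition: phospho-Erk level distribution per well compared with pooled transfected vehicle control wells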); conditions: HeLa MKP-3 transfected, phospho-Erk imaging KS statistic, at 10 µM, cells stimulated with TPA for 15 min
# [4] = biological target: Dual specificity protein phosphatase 6 (Homo sapiens) (UniProt Q16828); assay: as above; conditions: HeLa MKP-3 transfected, phospho-Erk imaging KS statistic; at 10 µM; stronger effect = higher value; cells stimulated with TPA for 15 min
# Chain of Dual specificity protein phosphatase 6 (Homo sapiens) (Q16828 whole entry, looked up): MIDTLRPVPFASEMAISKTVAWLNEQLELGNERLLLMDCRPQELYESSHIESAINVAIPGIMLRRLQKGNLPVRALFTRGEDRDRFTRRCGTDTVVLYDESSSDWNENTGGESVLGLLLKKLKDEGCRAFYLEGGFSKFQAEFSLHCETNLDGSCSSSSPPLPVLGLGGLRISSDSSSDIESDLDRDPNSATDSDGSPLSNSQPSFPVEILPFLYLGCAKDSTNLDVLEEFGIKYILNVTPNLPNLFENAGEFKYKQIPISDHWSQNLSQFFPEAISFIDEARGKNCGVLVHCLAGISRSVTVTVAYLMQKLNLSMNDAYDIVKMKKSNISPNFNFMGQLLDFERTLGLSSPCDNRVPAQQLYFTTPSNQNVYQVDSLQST
# [5] = biological target: Alpha-2C adrenergic receptor (Homo sapiens) (UniProt P18825); assay: modulators of alpha2C/GIRK thallium flux, primary screen, cell-based, HEK293 alpha2C/GIRK1/2 (AID 624;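 active = fluorescence slope after compound addition differing from the mean of all screened samples at 99.7% confidence, in either direction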;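 note: slope of fluorescence ratio to pre-addition baseline per second over 15 to 24 s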); conditions: thallium flux BTC fluorescence, at 10 µM, actives lie on both sides
# Chain of Alpha-2C adrenergic receptor (Homo sapiens) (P18825 whole entry, looked up): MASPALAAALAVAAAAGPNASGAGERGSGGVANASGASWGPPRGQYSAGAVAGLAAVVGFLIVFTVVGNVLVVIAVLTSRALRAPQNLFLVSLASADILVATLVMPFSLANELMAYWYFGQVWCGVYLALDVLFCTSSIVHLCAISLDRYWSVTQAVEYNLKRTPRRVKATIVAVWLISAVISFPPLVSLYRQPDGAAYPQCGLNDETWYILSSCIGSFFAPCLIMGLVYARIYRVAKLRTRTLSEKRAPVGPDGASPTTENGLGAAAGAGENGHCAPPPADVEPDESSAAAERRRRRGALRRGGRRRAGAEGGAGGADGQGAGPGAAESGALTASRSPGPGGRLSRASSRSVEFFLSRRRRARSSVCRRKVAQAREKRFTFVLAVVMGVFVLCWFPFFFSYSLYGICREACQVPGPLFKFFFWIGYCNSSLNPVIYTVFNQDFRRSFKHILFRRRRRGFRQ
# [6] = inhibitors of larval lipid processing in zebrafish, primary screen, whole organism, PED6 fluorescence, gall bladder and intestine (AID 686;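 active = a full or partial loss of lipid-probe fluorescence in the fish gall bladder, intestine or both, judged by eye; inactive = no fluorescence loss, or compound toxic to the fish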;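 note: larvae 5 to 7 days old with five fish per well; signal comes from phospholipase A2 cleavage of quenched PED6 carried via bile; overnight exposure to compound and PED6 before scoring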); conditions: Zebrafish larvae PED6 lipid processing, fluorescence scoring; screened at 20 µM (by protocol)
# [7] = inhibitors of Chlamydomonas gravitaxis, primary screen, whole organism, Chlamydomonas reinhardtii, WT vs cilia-less mutant, absorbance, 96-well (AID 463189); conditions: OD600 absorbance, 2 days, at 10 µM, stronger effect = higher value;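 note: 0% = wild type cc124 cells in DMSO and 100% = ciliumless bld1 mutant cells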
# [8] = inhibitors of Sendai virus-induced IRF3 signaling, primary screen, TLR/RLR signaling modifier project, cell-based, Sendai virus stimulus, luciferase, 10K MLSCN set (AID 602276;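 active = inhibition at or above 50% at 10 µM; inactive = inhibition below 50%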;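 note: firefly luciferase from ISG56 promoter only with Renilla not read in this screen; 0% = Sendai virus plus DMSO and 100% = medium plus DMSO without virus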); conditions: HEK293 RL24 IRF3 luciferase reporter, at 10 µM, stronger effect = higher value
# [9] = inhibitors of poly I:C-induced TLR3 signaling, primary screen, cell-based, poly I:C stimulus, luciferase, 10K MLSCN set (AID 602277;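 active = inhibition of the reporter signal at or above 50%; inactive = inhibition below 50%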); conditions: HEK293-TLR3 RL24 IRF3 luciferase reporter, at 10 µM, stronger effect = higher value
# [10] = biological target: Voltage-gated potassium channel subunit beta-2 (Rattus norvegicus) (UniProt P62483); assay: KvBeta enzyme negative modulators, primary screen, biochemical, NADPH fluorescence (AID 622;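 active = fluorescence slope higher than the sample average by over 3 SD, cut at about -0.22 in these data, passing the limit was not always enough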;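 note: slope of raw intensity against log time taken from 70 to 1610 s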); conditions: recombinant KvBeta, 4-cyanobenzaldehyde reduction, at 10 µM, stronger effect = higher value
# Chain of Voltage-gated potassium channel subunit beta-2 (Rattus norvegicus) (P62483 whole entry, looked up): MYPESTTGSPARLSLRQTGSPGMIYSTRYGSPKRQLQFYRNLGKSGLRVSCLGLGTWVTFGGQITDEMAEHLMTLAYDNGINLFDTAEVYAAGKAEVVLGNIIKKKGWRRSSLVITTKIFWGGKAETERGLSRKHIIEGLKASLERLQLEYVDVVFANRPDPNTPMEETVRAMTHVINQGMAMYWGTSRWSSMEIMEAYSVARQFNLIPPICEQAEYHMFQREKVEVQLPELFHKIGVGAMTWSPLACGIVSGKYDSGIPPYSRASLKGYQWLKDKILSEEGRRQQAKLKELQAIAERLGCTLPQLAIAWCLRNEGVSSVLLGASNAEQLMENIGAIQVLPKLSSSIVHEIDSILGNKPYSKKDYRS
# [11] = biological target: Voltage-gated potassium channel subunit beta-2 (Rattus norvegicus) (UniProt P62483); assay: KvBeta positive modulators, primary screen, biochemical, NADPH fluorescence (AID 623;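 active = NADPH fluorescence slope more negative than the mean of all samples by about 3 SD, 99.7% confidence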;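 note: fluorescence intensity change per second fitted from 20 to 320 s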); conditions: Recombinant KvBeta, NADPH fluorescence decrease slope, 10 min; at 10 µM; stronger effect = lower value
# [12] = measured here: cell density z-score
# [13] = measured here: nuclear c-Myc green intensity z-score
# [14] = measured here: nuclear pErk red intensity z-score, stronger effect = higher value
Compound,cell count [1],inhibition [1],inhibition [2],nuclei count [2],"z-score [3, 12]","z-score [3, 13]","z-score [3, 14]",inhibition [4],slope [5],outcome [6],inhibition [7],inhibition [8],inhibition [9],fluorescence slope [10],NADPH fluorescence slope [11]
CC(C)(C)c1ccc(C(O)CCCN2CCC(C(O)(c3ccccc3)c3ccccc3)CC2)cc1 (centres undefined),520,6.8% (inactive),-51.1% (inactive),108%,0.975,0.958,-1.3,21.2% (inactive),0.00381 (inactive),inactive,24.3% (inactive) and 153% (active),25.2% (inactive),30% (inactive),,
Cc1noc(NS(=O)(=O)c2ccc(N)cc2)c1C,559,-7.4% (inactive),-149% (inactive),114%,0.375,-0.266,-1.23,5.42% (inactive),0.00419 (inactive),inactive,-6.69% (inactive),-9.57% (inactive),-11.4% (inactive),-0.478 (inactive),2.4e-05 (inactive)
Cc1cnc(NC(=O)C2=C(O)c3ccccc3S(=O)(=O)N2C)s1,640,4.7% (inactive),-46.4% (inactive),112%,-0.158,0.936,-1.17,30.1% (inactive),0.00455 (inactive),inactive,0.844% (inactive) and -7.88% (inactive),15.5% (inactive),32.8% (inactive),-0.427 (inactive),-1.4e-05 (inactive)
CCN(CC)CCn1c(O)c(N=O)c2ccccc21,314,-11.6% (inactive),-9% (inactive),111%,-0.589,-0.252,0.221,21% (inactive),0.00988 (inactive),,0.498% (inactive),,,-0.482 (inactive),-3.1e-05 (inactive)
CCOC(=O)c1cc2c(=O)n3ccccc3nc2n(Cc2ccccc2Cl)c1=N,339,0.5% (inactive),-3.3% (inactive),161%,-0.704,0.973,1.09,-1.75% (inactive),0.00529 (inactive),,12.4% (inactive),,,-0.39 (inactive),-0.000121 (inactive)
COc1cccc(/C(O)=C2/C(=O)C(=O)N(CCN(C)C)C2c2ccc(Br)cc2)c1 (centres undefined),321,18.1% (inactive),14.2% (inactive),102%,0.101,1.46,-0.618,-12.3% (inactive),0.00697 (inactive),,28.7% (inactive),,,-0.456 (inactive),7.9e-06 (inactive)
COc1ccc(N/C=C(\C#N)c2nc3ccccc3n2C)c(OC)c1,367,-0.5% (inactive),-18% (inactive),138%,-0.0541,-0.725,2.53,1.75% (inactive),0.00463 (inactive),,1.37% (inactive),,,-0.426 (inactive),-0.000158 (inactive)
O=C1C2ON(c3ccccc3)C(c3ccncc3)C2C(=O)N1c1ccc(Br)cc1 (centres undefined),360,-2.3% (inactive),-22.2% (inactive),148%,-0.515,-1.17,-0.44,12.3% (inactive),0.00415 (inactive),,24.8% (inactive),,,-0.414 (inactive),-0.000135 (inactive)
CC[N+](C)(C)Cc1ccccc1Br,649,-4.5% (inactive),-101% (inactive),123%,-1.09,-0.375,0.336,11.3% (inactive),0.00416 (inactive),inactive,3.29% (inactive) and 10.5% (inactive),19.3% (inactive),30.2% (inactive),-0.502 (inactive),1.7e-05 (inactive)
CCC1CCCCN1c1nc(-c2cccc(OC)c2O)nc2ccccc12 (centres undefined),322,0.9% (inactive),-128% (inactive),154%,-0.599,0.187,0.757,-8.76% (inactive),0.00525 (inactive),,3.59% (inactive),,,-0.454 (inactive),-0.000132 (inactive)
Cc1nnc(SCC2=C(C(=O)O)N3C(=O)[C@@H](NC(=O)Cn4cnnn4)[C@H]3SC2)s1,628,-2.9% (inactive),-103% (inactive),125%,-0.857,0.639,1.89,-6.41% (inactive),0.00463 (inactive),inactive,9.57% (inactive) and 15.2% (inactive),9.64% (inactive),21.6% (inactive),-0.495 (inactive),-4.7e-05 (inactive)
CC1=CC(c2ccccc2)n2nc(N3C(=O)C4CC=CCC4C3=O)nc2N1 (centres undefined),367,-3.2% (inactive),-63.7% (inactive),153%,0.978,-0.382,-0.0463,-5.26% (inactive),0.00753 (inactive),,-3.33% (inactive),,,-0.41 (inactive),-0.000143 (inactive)
CC(C)Oc1ccc2c(=O)c(-c3ccccc3)coc2c1,646,2.7% (inactive),-33.4% (inactive),124%,-1.12,-0.535,0.614,10.2% (inactive),0.00497 (inactive),inactive,-9.11% (inactive),-37.9% (inactive),-186% (inactive),-0.425 (inactive),-6.4e-05 (inactive)
CCOc1ccc(/C(O)=C2/C(=O)C(=O)N(c3nc(C)c(C)s3)C2c2ccco2)cc1 (centres undefined),326,13.9% (inactive),-54.1% (inactive),106%,-0.851,0.684,1.89,-10.5% (inactive),0.00508 (inactive),,-2.1% (inactive),,,-0.39 (inactive),-5.6e-05 (inactive)
N#C/C(=N\O)c1nc(-c2ccccc2)cs1,302,-1.9% (inactive),-12.9% (inactive),149%,0.00555,1.35,-0.606,1.75% (inactive),0.00629 (inactive),,2.16% (inactive),,,-0.418 (inactive),-0.000175 (inactive)
CCCOC(=O)C1[C@H]2C(=O)N(Cc3ccco3)C[C@]23C=C[C@H]1O3 (some centres undefined),337,-2.3% (inactive),-90.3% (inactive),155%,-0.841,0.28,-0.596,-7.01% (inactive),0.00455 (inactive),,1.77% (inactive),,,-0.424 (inactive),-0.000134 (inactive)
COc1ccccc1N(Cc1cc2cccc(C)c2[nH]c1=O)C(=O)C(C)C,355,-9.7% (inactive),-118% (inactive),171%,1.34,-1.06,-1.74,43.8% (inactive),0.00657 (inactive),,28.4% (inactive),,,-0.449 (inactive),-0.000154 (inactive)
COc1ccc(CNC(=O)[C@H](C)NC(=O)C2CCN(S(=O)(=O)c3ccc(C)cc3)CC2)cc1,299,10.2% (inactive),-34.1% (inactive),110%,-1.17,1.31,0.673,-3.5% (inactive),0.00578 (inactive),,-1.92% (inactive),,,-0.475 (inactive),-9.4e-05 (inactive)
CCCc1cc(=O)oc2c(CN3CCN(C)CC3)c(O)c(Cl)cc12,332,1.4% (inactive),4.8% (inactive),163%,1.29,-0.833,-1.37,1.6e-07% (inactive),0.00587 (inactive),,-8.3% (inactive),,,-0.229 (inactive),-1.7e-05 (inactive)
CC(C)Cn1nc(NC(=O)C(C)(C)C)c2cc3ccccc3nc21,366,1.4% (inactive),-86.4% (inactive),160%,-0.914,-0.417,1.07,-5.26% (inactive),0.00396 (inactive),,-27.1% (inactive),,,-0.371 (inactive),-0.000242 (inactive)
Cc1cccc(C)c1N1C(=O)C2ON(c3ccccc3)C(c3ccncc3)C2C1=O (centres undefined),382,-1.4% (inactive),-151% (inactive),141%,1.05,0.0518,-0.286,-1.75% (inactive),0.00363 (inactive),,-6.35% (inactive),,,-0.442 (inactive),-0.000159 (inactive)
COc1cccc(-c2nc(NC(C)(C)C)c3ccccc3n2)c1O,394,0% (inactive),-39.6% (inactive),141%,0.222,0.227,0.927,-1.75% (inactive),0.00293 (inactive),,34.2% (inactive),,,-0.422 (inactive),-0.000132 (inactive)
Cc1ccc(N2C(=O)C3ON(c4ccccc4)C(c4ccncc4)C3C2=O)c(C)c1 (centres undefined),326,-7.9% (inactive),-152% (inactive),164%,0.138,-0.827,-0.00414,-12.3% (inactive),0.00457 (inactive),,0.697% (inactive),,,-0.437 (inactive),-0.000117 (inactive)
Cc1ccc2nc(NCc3ccccc3)[nH]c2c1,360,-2.3% (inactive),-217% (inactive),171%,-0.018,-0.878,0.83,-14% (inactive),0.00328 (inactive),,24.8% (inactive),,,-0.447 (inactive),-0.00018 (inactive)
